Each structure is given as a SMILES string. This is part of a sample that, as a whole, favours compounds with a hit. Of some 83,000 tested, about 20% had one in any assay.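 Each cell line was grown in a 96-well plate and treated with one concentration of compound for 48 hours. Values below 10 were considered active.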 Calls of active or inactive are those of the source.

The test system of the assay is HL-60(TB) leukemia. The assay is described as follows: NCI-60 one-dose screen, 48 h (100 = growth as untreated, 0 = no growth, -100 = all killed). To be noted: 10 µM unless noted.
Consider `N#CC1=C(N)Oc2ccc3ccccc3c2C1c1ccccc1Cl` (stereo not given), for which the growth was 0.765% (active).

As for `COc1ccc(-c2cc(-c3ccccc3)nc(NCCNc3ccnc4cc(Cl)ccc34)n2)cc1`, the growth is -58.7% (active).

As for `CC(=O)OC[C@H]1O[C@H](OC(C)=O)[C@H](NC(=O)/C=C/CCl)[C@@H](OC(C)=O)[C@@H]1OC(C)=O`, the growth was 96.4% (inactive).

As to `COc1ccc(/C=N\NC(=O)c2ccncc2)cc1O`, the growth was 97.9% (inactive).

As for `O=S(=O)(NCCCNc1nccc(-c2c(-c3cccc(O)c3)nc3occn23)n1)c1ccc(Br)cc1`, the growth was 69.7% (inactive).

In the case of `C=C(C)C1CCC2(C(=O)O)CCC3(C)C(CCC4C5(C)CCC(OC(=O)NCc6ccccc6)C(C)(C)C5CCC43C)C12` (stereo not given), the growth was 23% (inactive).

In the case of `Cc1cc2nc3c4cc([N+](=O)[O-])cc([N+](=O)[O-])c4n(CCN(C)C)c3nc2cc1C`, the growth is 98.2% (inactive).

In the case of `C=C1CCC2C3(C)COC(C)(C)OC3CCC2(C)C1C/C=C1/C(=O)OCC1OC(C)=O` (stereo not given), the growth was -43.8% (active).

Turning to `O=[N+]([O-])c1cc(Br)cc2c1[nH]c1ccc(Br)cc12`, the growth is 85% (inactive).

`NC(=S)N/N=C\c1nccc2c(C(F)(F)F)cccc12`: the growth is -24.8% (active).

For the molecule `NC(=O)NC(=O)/C=C/C(=O)OCCCl`, the growth was 91.6% (inactive).

On to `Oc1cc2ccccc2c(-c2c(O)c(O)cc3ccccc23)c1O`, for which the growth was 19.8% (inactive).

In the case of `CCOc1cc2c(cc1OCC)C(c1cc(C)c(O)c(C)c1)NCC2` (stereo not given), the growth was 81.7% (inactive).

Take `COc1ccc(NC(=O)c2sc3c(=O)[nH]c(C(F)(F)F)nc3c2C)cc1`: the growth was 106% (inactive).

Take `CN1CCC(CNc2cc(C3(C(=O)Nc4cc(C(=O)Nc5ccc(Cl)c(C(F)(F)F)c5)ccc4F)CC3)ncn2)CC1`: the growth is -7.85% (active).

Consider `CCCCCCCCCCN=C(N)N=C(N)N`, for which the growth was 1.55% (active).

With `COc1cc([N+](=O)[O-])c2ncccc2c1O`, the growth was 72.1% (inactive).

In the case of `C/C(=N\NC(=O)CSc1nc2ccccc2c(=O)n1Cc1ccc(S(N)(=O)=O)cc1)c1ccc(F)cc1`, the growth is 101% (inactive).

For `Nc1ccc2c(c1)C(=O)c1cc(Cl)c(Cl)cc1-2`, the growth is 76.2% (inactive).

In the case of `CC(c1ccccc1)N1C(=O)CSC1=S` (stereo not given), the growth was -40.6% (active).

As to `NC(=O)N/N=C/c1ccc(Br)o1`, the growth is 95.8% (inactive).

As for `Cc1ncc(C(=O)Nc2ccc(CN3CCN(C)CC3)c(C(F)(F)F)c2)cc1C#Cc1cncc2ncccc12`, the growth was 41.7% (inactive).

Consider `CC(C)CCC[C@@H](C)[C@H]1CCC2C3=CCn4c(=O)ccc(=O)n4C3CC[C@@]21C` (stereo not given in full), for which the growth was -43.3% (active).

For `CCCCn1c(C)nc2cc(Nc3nc(N4CCCCC4)nc4nc[nH]c34)ccc21`, the growth is 78.4% (inactive).

Turning to `COc1cc(CCc2cc(NC(=O)c3ccc(N4C[C@@H](C)N[C@@H](C)C4)cc3)n[nH]2)cc(OC)c1`, the growth was 12.5% (inactive).

Consider `C#CC[C@@H]1C[C@]2(C)[C@H]3CC[C@@H]4[C@H]5[C@H](C(=C)C)CC[C@]5(C(=O)O)CC[C@@]4(C)[C@]3(C)CC[C@H]2C(C)(C)[C@H]1O`, for which the growth was 44.2% (inactive).

For the molecule `COc1cnc2c(c1)C(=O)c1c-2n(CCCNC(C)C)c(=O)c2cc(F)ccc12`, the growth is -38.7% (active).

For the molecule `COc1cccc(-c2nc(-c3ccc(NC(=O)C(C)C)cc3)[nH]c2-c2ccnc(Br)c2)c1`, the growth is -23.4% (active).

Consider `CCn1cc2c(cc1=O)-c1nc3ccccc3c3ccnc(c13)C2=O`, for which the growth is 93.9% (inactive).

Take `Cc1ccc(-n2c(-c3ccccc3)c(-c3ccccc3)c3c(SCC(=O)n4[nH]c(N)cc4=O)ncnc32)cc1`: the growth is 102% (inactive).

For the molecule `CSc1nn(-c2ccccc2)c2ncnc(Oc3ccc(C)cc3)c12`, the growth was 98.3% (inactive).

In the case of `CNC1(C#N)CCN(Cc2ccccc2)CC1`, the growth is 168% (inactive).

`O=C(CC(CC(=O)c1ccccc1)c1ccccn1)c1ccccc1`: the growth was 104% (inactive).

As to `CNC(=O)c1ccccc1Oc1nc(Nc2cc(OC)c(OC)c(OC)c2)ncc1Br`, the growth is 53.2% (inactive).

On to `O=c1[nH]cc(/C=N\Nc2ccccc2)c(=O)[nH]1`, for which the growth is 0.751% (active).

Turning to `CCCCCCCCCCCCCCCCCBr`, the growth was 103% (inactive).

Turning to `COc1ccc(C2=NN(c3ccc(S(N)(=O)=O)cc3)C(c3ccc(Cl)cc3)C2)c(O)c1` (stereo not given), the growth was 29.9% (inactive).

As to `COc1cccc(-c2[nH]c(=S)ncc2C(=O)c2ccccc2)c1`, the growth is 78.2% (inactive).

On to `O=C(Oc1ccc(CCl)cc1)c1ccccc1`, for which the growth is -44.6% (active).

In the case of `Cc1cc(C)cc(NC(=O)Cn2nncc2CN2C(=O)CSC2=O)c1`, the growth was 97.9% (inactive).
